Reference: PubChem BioAssay (NCATS)
Values without a mark were called inactive. Results filed as inconclusive are left out. Where a call stands in place of a potency, no number is given. The source made the active and inactive calls. The call rests on the fitted dose curve; in most records, active means well fitted curve in the direction sought with a large enough effect; inconclusive means small, poorly fitted or top-dose-only effect, or another doubt; inactive means no such curve, though single readings can be large; an effect the other way counts as inactive or inconclusive.

Tests used:
[1] = target: Cytochrome P450 2C9 (Homo sapiens) (UniProt P11712); assay: qHTS Assay for Inhibitors and Substrates of Cytochrome P450 2C9 (AID 883); further: nearly all actives have a fitted effect of over 60% in size; further: potency means the concentration at half of the fitted maximal effect
Method in brief: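 A luminogenic readout tracked human CYP2C9 (10nM) converting deoxyluciferin (100uM, at KM) in 25mM KPO4 during 60 min at 37C with regenerated NADPH. Values normalized to 57uM sulphaphenazole as complete inhibition.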

[2] = target: Cytochrome P450 3A4 (Homo sapiens) (UniProt P08684); assay: qHTS Assay for Inhibitors and Substrates of Cytochrome P450 3A4 (AID 884); further: nearly all actives have a fitted effect of over 50% in size; further: potency means the concentration at half of the fitted maximal effect; on activity change, negative = inhibition: series mostly up to about 57 µM
Method in brief: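 20 nM human CYP3A4 with 25 uM Luciferin-PPXE (at KM) in 200 mM KPO4, preincubated 10 min with compound; NADPH regeneration started a 60 min RT reaction. Luciferin detected by luminescence, normalized to 57 uM ketoconazole as full inhibition.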

[3] = target: Cytochrome P450 2D6 (Homo sapiens) (UniProt P10635); assay: qHTS Assay for Inhibitors and Substrates of Cytochrome P450 2D6 (AID 891);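 further: luciferin methyl ether substrate demethylated by CYP2D6 with NADPH regeneration; nearly all actives have a fitted effect of over 60% in size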
Method in brief: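 Human CYP2D6 (5 nM) with 30 uM Luciferin-ME EGE (at Km) in 100 mM KPO4, compound preincubated 10 min, then NADPH regeneration system for 60 min at room temperature. Luciferin read by luminescence; normalized to 1.43 uM quinidine.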

[4] = target: Cytochrome P450 2C19 (Homo sapiens) (UniProt P33261); assay: qHTS Assay for Inhibitors and Substrates of Cytochrome P450 2C19 (AID 899); further: nearly all actives have a fitted effect of over 60% in size; further: potency means the concentration at half of the fitted maximal effect
Method in brief: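 NADPH-dependent conversion of Luciferin-H EGE (10uM, at KM) by 5nM enzyme in 50mM KPO4, 60 min at 37C following 10 min compound preincubation. Stopped with luciferin detection buffer; luminescence read after 20 min.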

[5] = target: Cytochrome P450 3A4 (Homo sapiens) (UniProt P08684); assay: qHTS Assay for Activators of Cytochrome P450 3A4 (AID 885); further: nearly all actives have a fitted effect of over 65% in size
Method in brief: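 Signal was normalized against complete inhibition by 57 uM ketoconazole. The reaction used 20nM CYP3A4 with 25uM Luciferin-PPXE, 10-min compound preincubation and a 60-min NADPH-supported step at RT.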

Chain of Cytochrome P450 2C9 (Homo sapiens) (P11712 whole entry, looked up): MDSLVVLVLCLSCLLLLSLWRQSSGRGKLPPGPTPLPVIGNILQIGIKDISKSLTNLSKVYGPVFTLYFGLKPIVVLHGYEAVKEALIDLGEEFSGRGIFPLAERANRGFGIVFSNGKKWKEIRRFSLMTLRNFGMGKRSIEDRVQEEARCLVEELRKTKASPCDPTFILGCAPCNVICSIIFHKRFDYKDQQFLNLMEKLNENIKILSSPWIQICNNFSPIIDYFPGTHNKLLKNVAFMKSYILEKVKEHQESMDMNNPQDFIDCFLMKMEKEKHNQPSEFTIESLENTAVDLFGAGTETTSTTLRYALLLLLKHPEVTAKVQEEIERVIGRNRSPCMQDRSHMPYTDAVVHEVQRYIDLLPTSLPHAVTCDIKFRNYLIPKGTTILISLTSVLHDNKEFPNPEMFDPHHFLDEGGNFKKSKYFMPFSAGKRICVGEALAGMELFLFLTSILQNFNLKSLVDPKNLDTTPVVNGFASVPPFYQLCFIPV
Chain of Cytochrome P450 2D6 (Homo sapiens) (P10635 whole entry, looked up): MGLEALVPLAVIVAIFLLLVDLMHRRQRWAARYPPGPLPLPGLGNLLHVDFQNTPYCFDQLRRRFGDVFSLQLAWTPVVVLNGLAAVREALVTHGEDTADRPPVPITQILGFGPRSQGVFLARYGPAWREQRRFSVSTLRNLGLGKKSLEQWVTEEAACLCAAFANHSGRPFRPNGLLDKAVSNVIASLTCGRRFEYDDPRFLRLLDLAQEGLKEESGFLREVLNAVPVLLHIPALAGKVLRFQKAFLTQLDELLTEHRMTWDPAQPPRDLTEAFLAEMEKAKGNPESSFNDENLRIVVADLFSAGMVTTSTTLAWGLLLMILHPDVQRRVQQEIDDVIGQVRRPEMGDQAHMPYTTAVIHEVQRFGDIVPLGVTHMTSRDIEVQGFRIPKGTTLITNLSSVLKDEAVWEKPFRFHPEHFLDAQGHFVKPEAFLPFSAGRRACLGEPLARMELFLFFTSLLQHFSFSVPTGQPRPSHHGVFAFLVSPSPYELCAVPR
Chain of Cytochrome P450 3A4 (Homo sapiens) (P08684 whole entry, looked up): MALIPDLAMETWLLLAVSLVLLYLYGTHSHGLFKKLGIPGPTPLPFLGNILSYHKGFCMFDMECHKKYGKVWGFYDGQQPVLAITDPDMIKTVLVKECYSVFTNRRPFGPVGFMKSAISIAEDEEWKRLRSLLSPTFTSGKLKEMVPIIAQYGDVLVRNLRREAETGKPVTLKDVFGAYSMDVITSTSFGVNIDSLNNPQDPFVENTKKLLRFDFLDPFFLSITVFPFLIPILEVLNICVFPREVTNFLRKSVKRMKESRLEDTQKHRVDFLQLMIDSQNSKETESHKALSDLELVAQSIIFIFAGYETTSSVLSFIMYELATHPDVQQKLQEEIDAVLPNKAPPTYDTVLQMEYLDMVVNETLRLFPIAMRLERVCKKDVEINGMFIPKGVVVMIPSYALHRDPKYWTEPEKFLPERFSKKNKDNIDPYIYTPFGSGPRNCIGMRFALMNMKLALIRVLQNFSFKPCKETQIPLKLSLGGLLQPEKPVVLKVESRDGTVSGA
Chain of Cytochrome P450 2C19 (Homo sapiens) (P33261 whole entry, looked up): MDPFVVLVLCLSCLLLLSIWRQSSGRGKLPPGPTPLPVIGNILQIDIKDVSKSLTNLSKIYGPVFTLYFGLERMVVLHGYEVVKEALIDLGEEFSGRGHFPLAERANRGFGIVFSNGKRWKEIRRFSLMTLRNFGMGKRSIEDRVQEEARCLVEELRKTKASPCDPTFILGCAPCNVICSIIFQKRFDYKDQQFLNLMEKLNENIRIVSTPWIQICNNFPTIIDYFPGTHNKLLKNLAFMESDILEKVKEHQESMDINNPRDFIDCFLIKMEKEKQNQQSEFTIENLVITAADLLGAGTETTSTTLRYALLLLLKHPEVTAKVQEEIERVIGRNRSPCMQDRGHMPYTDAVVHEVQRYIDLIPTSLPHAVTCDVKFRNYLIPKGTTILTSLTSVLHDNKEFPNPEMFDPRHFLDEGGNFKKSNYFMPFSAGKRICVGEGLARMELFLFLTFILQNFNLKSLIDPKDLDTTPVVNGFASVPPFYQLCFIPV

COC(=O)NC(/C(C(=O)OC)=C(\C)NCc1ccccc1)c1ccco1 (stereo unspecified)
Potency [1]: inactive
activity change, negative = inhibition [2]: -20.3% [at 11.4 µM]
Potency [3]: inactive
Potency [4]: inactive

C=CCC1(c2ccccc2)Oc2ccc(C)cc2-c2nc3cc(Cl)c(Cl)cc3nc21 (stereo unspecified)
Potency [1]: inactive
activity change, negative = inhibition [2]: -28.2% [at 11.4 µM]
Potency [3]: inactive
Potency [4]: inactive

CC(=O)OCC1OC(C#CC2=CCCCC2)C=CC1OC(C)=O (stereo unspecified)
Potency [1]: inactive
activity change, negative = inhibition [2]: -27.5% [at 11.4 µM]
Potency [3]: inactive

CCC(=O)CC(NC(=O)OC)c1ccc(F)cc1 (stereo unspecified)
Potency [1]: inactive
activity change, negative = inhibition [2]: -17.9% [at 11.4 µM]
Potency [3]: inactive
Potency [4]: inactive

COc1cc(C2c3[nH]c4ccccc4c3CC3C(=O)N4C(Cc5c([nH]c6ccccc56)C4c4cc(OC)c(OC)c(OC)c4)C(=O)N32)cc(OC)c1OC (stereo unspecified)
Potency [1]: inactive
activity change, negative = inhibition [2]: -16.6% [at 11.4 µM]
Potency [3]: inactive

C=CCc1cccc(C2NC(C(=O)O)CCC2C)c1 (stereo unspecified)
Potency [1]: inactive
activity change, negative = inhibition [2]: -20.1% [at 11.4 µM]
Potency [3]: inactive

CCCCCCC/C=C/C1=CC2(C)CC1(C)C(CCCCCCC)CC2=O (stereo unspecified)
Potency [1]: inactive
activity change, negative = inhibition [2]: -15% [at 11.4 µM]
Potency [3]: inactive

CCOC(=O)OCC1OC(C#Cc2ccccc2)C=CC1Oc1cccc(N(C)C)c1 (stereo unspecified)
Potency [1]: 2.51 µM (active)
Potency [2]: 3.98 µM (active)
activity change, positive = activation [5]: -91.5% [at 11.4 µM]
Potency [4]: 1.58 µM (active)

C=C(C)C(O)/C=C/c1ccc(Br)cc1 (stereo unspecified)
Potency [1]: 3.16 µM (active)
Potency [2]: 3.98 µM (active)
activity change, positive = activation [5]: -65.3% [at 11.4 µM]
Potency [4]: 0.02 µM (active)

Cc1cc(F)ccc1OC1C=CC(c2ccc3c(c2)OCO3)OC1CO (stereo unspecified)
Potency [1]: 3.16 µM (active)
Potency [2]: 3.16 µM (active)
activity change, positive = activation [5]: -72.5% [at 11.4 µM]
Potency [4]: inactive

COc1ccc(O[C@H]2C=C[C@@H](c3ccccc3)O[C@H]2COC(=O)CC/C(C)=N/OCC[C@@H]2C=C[C@H](OC(C)=O)[C@H](COC(C)=O)O2)cc1
Potency [1]: 3.98 µM (active)
Potency [2]: 3.98 µM (active)
activity change, positive = activation [5]: -91.8% [at 11.4 µM]
Potency [4]: 0.398 µM (active)

CNc1ccccc1C(=O)OCC(=O)c1ccccc1
Potency [1]: inactive
activity change, negative = inhibition [2]: -18.7% [at 11.4 µM]
Potency [3]: inactive

CC12C=C(/C=C/c3ccc(F)cc3)C(C)(C1)C(c1ccc(F)cc1)CC2=O (stereo unspecified)
Potency [1]: inactive
activity change, negative = inhibition [2]: -18.4% [at 11.4 µM]
Potency [3]: inactive
Potency [4]: 2.51 µM (active)

CCCNC(=O)OC[C@H]1O[C@@H](CCO/N=C\[C@@H](NS(=O)(=O)c2ccc(C)cc2)[C@H](C)/C=C\CC(=O)OC)C=C[C@@H]1Oc1ccc(OC)cc1
Potency [1]: 3.98 µM (active)
Potency [2]: 3.16 µM (active)
activity change, positive = activation [5]: -106% [at 11.4 µM]
Potency [4]: 3.16 µM (active)

CC1(C)OC(C(O)(c2cc(C(F)(F)F)cc(C(F)(F)F)c2)c2cc(C(F)(F)F)cc(C(F)(F)F)c2)C(C(O)(c2cc(C(F)(F)F)cc(C(F)(F)F)c2)c2cc(C(F)(F)F)cc(C(F)(F)F)c2)O1 (stereo unspecified)
Potency [1]: inactive
activity change, negative = inhibition [2]: -21% [at 11.4 µM]
Potency [3]: inactive

Cc1c(OCc2ccccc2)cccc1OCc1ccccc1
Potency [1]: inactive
activity change, negative = inhibition [2]: -25.2% [at 11.4 µM]
Potency [3]: inactive
Potency [4]: inactive

OCC1OC(c2ccccc2)C=CC1Oc1cc(Cl)cc(Cl)c1 (stereo unspecified)
Potency [1]: inactive
activity change, negative = inhibition [2]: 5.16% [at 11.4 µM]
Potency [3]: inactive

COC(C(C)/C=C/CC(=O)OCCCc1ccccc1)C1CCCCC1 (stereo unspecified)
Potency [1]: inactive
activity change, negative = inhibition [2]: -20.5% [at 11.4 µM]
Potency [3]: inactive
Potency [4]: inactive

COc1ccc(OCC2CC3C(CCC(C)C3c3ccc(Br)cc3)C(=O)O2)cc1 (stereo unspecified)
Potency [1]: inactive
Potency [2]: 3.98 µM (active)
activity change, positive = activation [5]: -84.4% [at 11.4 µM]
Potency [4]: inactive

CC12CC3OS(=O)OC3CC3C4C(C(OCc5ccccc5)C31)C42 (stereo unspecified)
Potency [1]: inactive
activity change, negative = inhibition [2]: -26.1% [at 11.4 µM]
Potency [3]: inactive

O=C1C=CC2(OCCCO2)C(Br)=C1
Potency [1]: inactive
activity change, negative = inhibition [2]: -14% [at 11.4 µM]
Potency [3]: inactive
Potency [4]: inactive

CCCCc1nc2c(c3c1CC(C)OC3)CN(CCC(C)C)CC2 (stereo unspecified)
Potency [1]: inactive
Potency [2]: 3.98 µM (active)
activity change, positive = activation [5]: -60.1% [at 11.4 µM]
Potency [4]: inactive

CC1CCC(C(=O)O)NC1c1cccc(N2CCOCC2)c1 (stereo unspecified)
Potency [1]: inactive
activity change, negative = inhibition [2]: -10.3% [at 11.4 µM]
Potency [3]: inactive

CC(=O)OCC1OC(c2ccc(C(C)=O)cc2)C=CC1OC(C)=O (stereo unspecified)
Potency [1]: inactive
activity change, negative = inhibition [2]: -20.5% [at 11.4 µM]
Potency [3]: inactive

COC(=O)NC(c1cccc(F)c1)[C@]1(C(C)=O)CCCC1=O (stereo partly specified)
Potency [1]: inactive
activity change, negative = inhibition [2]: -13.9% [at 11.4 µM]
Potency [3]: inactive

Cc1ccc(C#CC2C=CC(Oc3ccc4c(c3)OCO4)C(CO)O2)c(C)c1 (stereo unspecified)
Potency [1]: inactive
activity change, negative = inhibition [2]: -16.9% [at 11.4 µM]
Potency [3]: inactive
Potency [4]: inactive

CC(=O)Nc1ccc(C2NC(C(=O)O)CCC2C)cc1 (stereo unspecified)
Potency [1]: inactive
activity change, negative = inhibition [2]: -21% [at 11.4 µM]
Potency [3]: inactive
Potency [4]: inactive

COC(=O)CC1=COC2OCC3=CC[C@@H]1C32 (stereo partly specified)
Potency [1]: inactive
activity change, negative = inhibition [2]: -15.8% [at 11.4 µM]
Potency [3]: inactive
Potency [4]: inactive
